The list is not random: actives were taken first. Their share in the collection is about 7.5%.
SMN2 splice enh – increases expression of the SMN2 splice variant | 210,000 tested, 2.8% active | HEK293 SMN2-luciferase splicing reporter, luminescence, 30-36 h | Potency, µM (top dose mostly 46.1 µM), hits mostly activators; also: nearly all actives have a fitted effect of over 55% in size
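HEK293 cells carry an SMN2 minigene-luciferase reporter in which exon 7 inclusion puts luciferase in frame. Cells were seeded at 2000 cells/well, attached for 10-12 hours, then exposed to compounds for 30-36 hours at 37C before ONE-Glo luminescence.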
FLuc modulator – counter-screen for miR-21 project: firefly luciferase inhibitors or activators. purified FLuc, Km substrates, luminescence inhibition. AID 588342. Potency, µM (series often up to 57.5 µM), actives largely listed as inhibitors. P08659. 360,000 tested, 6.9% active; also: nearly all actives have a fitted effect of over 55% in size
Target sequence (P08659 whole entry, looked up): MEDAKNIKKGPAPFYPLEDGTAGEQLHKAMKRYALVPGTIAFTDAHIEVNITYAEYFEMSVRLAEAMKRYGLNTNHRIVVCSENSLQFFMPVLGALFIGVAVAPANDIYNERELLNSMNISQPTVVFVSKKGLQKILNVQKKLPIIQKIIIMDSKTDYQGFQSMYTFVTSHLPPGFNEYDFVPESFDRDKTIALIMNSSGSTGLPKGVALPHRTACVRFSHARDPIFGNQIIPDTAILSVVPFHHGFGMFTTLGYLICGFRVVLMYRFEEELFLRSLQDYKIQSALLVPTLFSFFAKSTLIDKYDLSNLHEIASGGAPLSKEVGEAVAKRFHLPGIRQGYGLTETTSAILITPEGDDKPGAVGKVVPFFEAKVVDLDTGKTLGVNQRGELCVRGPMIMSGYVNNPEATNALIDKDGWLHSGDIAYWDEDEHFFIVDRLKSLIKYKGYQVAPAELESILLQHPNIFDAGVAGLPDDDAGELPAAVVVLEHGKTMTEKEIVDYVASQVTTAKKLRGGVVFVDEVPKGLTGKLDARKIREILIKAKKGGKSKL
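Biochemical qHTS of compounds, final roughly 60 µM downward over six points, against 10 nM purified firefly luciferase using Km concentrations of substrates (10 uM D-luciferin, 10 uM ATP) in Tris acetate pH 7.5 buffer; luminescence output.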
Rab9 promoter act – activators of Rab9 promoter | Huh7 Rab9 promoter-luciferase reporter, luminescence, 24 h | Potency, µM (top dose mostly 9.22 µM), actives largely listed as activators | 320,000 tested, 2.8% active | AID 485297; also: nearly all actives have a fitted effect of over 60% in size
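Steps: seed 1500 Huh7 Rab9-luc cells per well, rest 2 h at 37 °C; add compound in DMSO; incubate 24 h; add luciferase reagent, 10 min ambient; read luminescence.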
ELG1 genotoxic – genotoxicity induction in ELG1-luciferase HEK293T cells. Potency, µM (top dose mostly 46 µM), actives largely listed as activators. HEK293T ELG1-luciferase reporter, luminescence, 16 h. 330,000 tested, 1.3% active; also: nearly all actives have a fitted effect of over 60% in size
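Step 1: seed 2,000 HEK293T ELG1-luciferase cells per well. Step 2: add compound or DMSO, incubate 16 hr at 37 °C. Step 3: ONE-Glo, 30 min at room temperature, read luminescence.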
Luc counter – counter-screen: inhibitors of Kinase-Glo firefly luciferase. Kinase-Glo luciferase, ATP luminescence, 8 min. Potency, µM (highest dose often 38.3 µM), usual class: inhibitors. 200,000 tested, 0.28% active. AID 1379; also: nearly all actives have a fitted effect of over 60% in size
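Recombinant Kinase-Glo luciferase, 10 uM ATP (linear range), luciferin; imidazole pH 7.2 / KCl / MgCl2 / Tween / BSA buffer; 8 min RT; luminescence.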
NPC1 promoter act – activates the NPC1 promoter; AID 485313; 320,000 tested, 2.4% active; Potency, µM (highest dose often 9.22 µM), actives largely listed as activators; Huh7 NPC1 promoter luciferase reporter, 24 h; also: nearly all actives have a fitted effect of over 60% in size
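Quantitative HTS used a cell-based reporter: Huh7 cells stably bearing the NPC1 promoter upstream of luciferase were treated with compounds for 24 h, and promoter activation was read as luminescence.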
Of the large screens only hits and unclear results are named; the others gave an inactive call. Calls follow the shape of the dose curve; as a rule, active = well fitted curve in the direction sought with a large enough effect; inconclusive = small, poorly fitted or top-dose-only effect, or another doubt; inactive = no such curve, though single readings can be large; an effect the other way counts as inactive or inconclusive.

CN(C)c1ccc(/C=N/NC(=O)c2ccccc2O)o1	FLuc modulator 21µM
Fc1cccc(CSc2ccc(-c3cccs3)nn2)c1	FLuc modulator 9.53µM (no result: SMN2 splice enh, Rab9 promoter act, ELG1 genotoxic, Luc counter, NPC1 promoter act)
CCC(CC)C(=O)Nc1ccc(Nc2ccccc2)cc1	FLuc modulator inconclusive
CC(NC(=O)c1noc2c1CCCC2)c1ccccc1 (centres undefined)	none
CC(C)c1ccc(-c2noc(SCC(=O)N(C)c3ccc(F)cc3)n2)cc1	FLuc modulator 6µM (no result: SMN2 splice enh, Rab9 promoter act, ELG1 genotoxic, Luc counter, NPC1 promoter act)
O=[N+]([O-])c1ccc(Oc2ccc(OCc3ccccc3)cc2)nc1	none (no result: SMN2 splice enh, Luc counter)
CC(=O)Nc1ccc(S(=O)(=O)NCC(=O)Nc2ccc3c(c2)OCO3)cc1	none (no result: SMN2 splice enh, FLuc modulator, Rab9 promoter act, Luc counter, NPC1 promoter act)
COc1ccc(/C=C2/CCc3ccccc3C2=O)cc1CN1CCOCC1	FLuc modulator 9.5µM
Cc1nc2sc3c(c2c(=O)n1N)CCC3	none
O=C(Nc1ccc(-c2nnc3n2CCCCC3)cc1)c1ccco1	none
O=C(CCn1c(=O)sc2ccccc21)Nc1nccs1	FLuc modulator 13µM, ELG1 genotoxic inconclusive
Cc1ccc(CNC(=O)C2CCN(c3nc4ccccc4n(C)c3=O)CC2)cc1	none (no result: Rab9 promoter act, ELG1 genotoxic, Luc counter, NPC1 promoter act)
CCCCCCCCC1CO1 (centres undefined)	none (no result: FLuc modulator, Rab9 promoter act, ELG1 genotoxic, Luc counter, NPC1 promoter act)
CC(C)c1cc(C(=O)Nc2cc(Br)ccc2O)no1	SMN2 splice enh inconclusive, FLuc modulator inconclusive, Rab9 promoter act inconclusive, ELG1 genotoxic inconclusive
CCOc1cc(C2NN=C(c3ccccc3)S2)ccc1OCc1ccc(F)cc1 (centres undefined)	SMN2 splice enh 13µM, FLuc modulator 6µM, Rab9 promoter act 3.2µM, ELG1 genotoxic 8.2µM, NPC1 promoter act inconclusive
O=C(CSc1nc2ncc(Cl)cc2[nH]1)N1CCC(Cc2ccccc2)CC1	none (no result: SMN2 splice enh, FLuc modulator, Rab9 promoter act, Luc counter, NPC1 promoter act)
c1ccc(-n2cnc3cc(NCc4cccs4)ccc32)cc1	FLuc modulator 2.1µM, Rab9 promoter act 1µM, ELG1 genotoxic inconclusive, NPC1 promoter act inconclusive
Cc1ccc(Cn2ccc(NC(=O)c3noc4c3CCCC4)n2)cc1	FLuc modulator inconclusive, Rab9 promoter act inconclusive, ELG1 genotoxic 21µM, NPC1 promoter act inconclusive
O=S(=O)(N/N=C\c1ccc2c(c1)OCO2)c1ccc(F)cc1	none (no result: SMN2 splice enh, Luc counter)
Cc1cccc(NC(=O)c2cc(-c3cccnc3)nc3c(C)cccc23)n1	FLuc modulator inconclusive (no result: SMN2 splice enh, Luc counter)
Cc1noc(N)c1C(=O)Nc1ccc(C(C)(C)C)cc1	SMN2 splice enh inconclusive, FLuc modulator 3.38µM, Rab9 promoter act 3.16µM, ELG1 genotoxic inconclusive, NPC1 promoter act 2.51µM
O=C(Nc1ccc(F)c(Cl)c1)c1ccc2c(c1)OCO2	FLuc modulator 4.8µM, Rab9 promoter act 1.3µM, ELG1 genotoxic inconclusive, NPC1 promoter act 1.8µM (no result: SMN2 splice enh, Luc counter)
O=C(Nc1ccc(-c2cn3c(n2)SCC3)cc1)c1ccc2ccccc2n1	FLuc modulator 19µM
CCc1ccc(Nc2ncc3c(n2)CC(C)CC3=O)cc1 (centres undefined)	FLuc modulator inconclusive, Rab9 promoter act 1.3µM, ELG1 genotoxic inconclusive, NPC1 promoter act 2µM (no result: SMN2 splice enh)
COc1ccc2nc(NC(=O)CSc3nnc(C)s3)sc2c1	FLuc modulator inconclusive, Rab9 promoter act inconclusive, ELG1 genotoxic 21µM, NPC1 promoter act 2.5µM
c1ccc(-c2csc(-n3cccn3)n2)cc1	FLuc modulator 27µM
CCc1cc2c(Sc3nc4ccccc4s3)ncnc2s1	FLuc modulator 11µM (no result: SMN2 splice enh)
COc1ccc(CCNC(=O)Cc2cc(OC)c(OC)cc2[N+](=O)[O-])cc1OC	none
Cc1ccc(-n2nc3c(n2)/C(=N/O)CC/C3=N\O)cc1	SMN2 splice enh 12.6µM, FLuc modulator 9.53µM, Rab9 promoter act 3.16µM, ELG1 genotoxic inconclusive, Luc counter 12.6µM, NPC1 promoter act inconclusive
COc1ccc(-c2noc(CN(C(=O)Cc3ccc(C)cc3)C(C)C)n2)cc1	none (no result: Rab9 promoter act, ELG1 genotoxic, Luc counter, NPC1 promoter act)
COc1ccc(C(=O)Nc2nnc(-c3cccs3)s2)cc1	SMN2 splice enh 7.1µM, FLuc modulator 1.2µM, Rab9 promoter act 0.79µM, ELG1 genotoxic 0.52µM, NPC1 promoter act 1µM
Oc1c(C(c2ccccc2F)N2CCC3(CC2)OCCO3)sc2nc(-c3ccco3)nn12 (centres undefined)	none (no result: SMN2 splice enh, Rab9 promoter act, ELG1 genotoxic, Luc counter, NPC1 promoter act)
O=C(c1ccc2nc(N3CCOCC3)sc2c1)N1CCCC1	none
Cc1nn(CC(=O)NCc2ccccc2)c(C)c1[N+](=O)[O-]	none
C=CCNCCCCOc1ccc(OCc2ccccc2)cc1	FLuc modulator 17µM, Rab9 promoter act inconclusive, ELG1 genotoxic 13µM, NPC1 promoter act inconclusive
O=C(CSc1nnc(NC(=O)c2ccco2)s1)Nc1ccccc1F	FLuc modulator 15µM
